Assay results: the supplement of paper PMC11732987, “Enantioselective OTUD7B fragment discovery through chemoproteomics screening and high-throughput optimisation” (Communications Chemistry, 2025)

Experiments:
Test in all cases: log2 ratio of Biotin-Ahx-Ub-VS probe labelling (fragment/DMSO); higher = less target engagement (more negative = stronger competition), active = hit call of the paper (q ≤ 0.05, log2 ratio ≤ -1)
Conditions in all cases: compound concentration: 200 uM; treatment time: 3 h
USP34 = USP34 (UniProt Q70CQ2)
Outline: (§1)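 Average log2 ratios of fragment over vehicle were obtained by unpaired t-test from global-median-normalised Spectronaut label-free quantities. Proteins with ≥2 unique peptides were included. HEK293T lysate (495 µg per sample) was treated in triplicate with fragment at 200 µM or vehicle for 3 h, then with Biotin-Ahx-Ub-VS at 0.5 µM final for 1 h, and labelled DUBs were NeutrAvidin-enriched and run by diaPASEF LC-MS/MS.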

USP36 = molecular target: T1, USP36 (UniProt Q9P275)
T1 sequence (whole entry): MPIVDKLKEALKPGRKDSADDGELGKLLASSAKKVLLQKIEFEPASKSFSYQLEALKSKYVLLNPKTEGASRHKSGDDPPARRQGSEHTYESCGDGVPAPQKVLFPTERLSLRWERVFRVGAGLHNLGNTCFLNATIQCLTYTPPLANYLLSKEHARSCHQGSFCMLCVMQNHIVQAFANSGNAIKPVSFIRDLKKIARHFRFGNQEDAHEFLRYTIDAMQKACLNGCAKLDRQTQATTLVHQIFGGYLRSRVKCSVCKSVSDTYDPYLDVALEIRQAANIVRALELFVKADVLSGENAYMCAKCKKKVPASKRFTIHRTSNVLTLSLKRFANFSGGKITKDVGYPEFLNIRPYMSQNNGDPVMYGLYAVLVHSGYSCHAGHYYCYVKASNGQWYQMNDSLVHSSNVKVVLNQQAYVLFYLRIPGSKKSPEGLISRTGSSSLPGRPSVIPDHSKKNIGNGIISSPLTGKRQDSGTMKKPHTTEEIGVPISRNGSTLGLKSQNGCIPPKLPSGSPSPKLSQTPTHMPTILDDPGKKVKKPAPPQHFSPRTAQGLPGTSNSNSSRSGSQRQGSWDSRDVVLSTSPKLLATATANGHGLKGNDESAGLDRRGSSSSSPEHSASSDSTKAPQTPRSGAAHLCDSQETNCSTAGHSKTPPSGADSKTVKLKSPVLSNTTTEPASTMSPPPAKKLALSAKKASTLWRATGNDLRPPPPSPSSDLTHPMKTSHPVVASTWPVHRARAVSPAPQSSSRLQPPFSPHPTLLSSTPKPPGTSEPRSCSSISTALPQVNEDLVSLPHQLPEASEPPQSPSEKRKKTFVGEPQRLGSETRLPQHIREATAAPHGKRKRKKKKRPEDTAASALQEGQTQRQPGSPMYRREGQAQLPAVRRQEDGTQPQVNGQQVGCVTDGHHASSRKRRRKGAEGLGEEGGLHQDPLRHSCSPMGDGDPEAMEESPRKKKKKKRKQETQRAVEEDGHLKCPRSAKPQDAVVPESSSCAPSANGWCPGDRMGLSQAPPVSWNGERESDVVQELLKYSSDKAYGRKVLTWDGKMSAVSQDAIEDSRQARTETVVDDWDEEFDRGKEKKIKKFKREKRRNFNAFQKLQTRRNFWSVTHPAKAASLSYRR
Outline: as §1

USP38 = molecular target: T2, USP38 (UniProt Q8NB14)
T2 sequence (whole entry): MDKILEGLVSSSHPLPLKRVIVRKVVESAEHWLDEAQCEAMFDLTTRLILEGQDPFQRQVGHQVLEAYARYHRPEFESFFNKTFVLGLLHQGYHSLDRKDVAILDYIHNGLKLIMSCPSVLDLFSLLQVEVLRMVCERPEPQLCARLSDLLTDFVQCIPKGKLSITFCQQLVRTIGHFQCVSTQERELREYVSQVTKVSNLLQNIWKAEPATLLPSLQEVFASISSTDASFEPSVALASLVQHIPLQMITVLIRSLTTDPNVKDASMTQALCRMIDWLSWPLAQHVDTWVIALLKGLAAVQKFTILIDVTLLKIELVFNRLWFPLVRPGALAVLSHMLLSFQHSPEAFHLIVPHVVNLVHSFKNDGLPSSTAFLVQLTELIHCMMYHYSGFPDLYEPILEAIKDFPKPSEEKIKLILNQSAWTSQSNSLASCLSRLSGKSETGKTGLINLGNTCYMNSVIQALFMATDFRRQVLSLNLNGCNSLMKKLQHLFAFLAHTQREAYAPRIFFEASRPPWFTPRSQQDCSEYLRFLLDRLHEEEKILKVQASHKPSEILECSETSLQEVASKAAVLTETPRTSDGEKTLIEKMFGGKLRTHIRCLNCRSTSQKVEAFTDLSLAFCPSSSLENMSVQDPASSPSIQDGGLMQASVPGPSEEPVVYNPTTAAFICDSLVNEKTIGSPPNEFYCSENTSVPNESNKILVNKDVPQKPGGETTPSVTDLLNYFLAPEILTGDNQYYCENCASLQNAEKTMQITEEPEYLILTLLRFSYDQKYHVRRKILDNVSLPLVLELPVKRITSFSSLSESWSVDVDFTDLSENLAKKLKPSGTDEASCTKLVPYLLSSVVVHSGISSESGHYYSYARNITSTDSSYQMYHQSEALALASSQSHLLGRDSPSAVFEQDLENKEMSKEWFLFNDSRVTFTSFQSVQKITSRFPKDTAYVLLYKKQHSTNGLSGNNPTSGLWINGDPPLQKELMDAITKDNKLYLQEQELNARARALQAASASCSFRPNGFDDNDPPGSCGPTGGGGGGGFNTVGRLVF
Outline: as §1

USP39 = molecular target: T3, USP39 (UniProt Q53GS9)
T3 sequence (whole entry): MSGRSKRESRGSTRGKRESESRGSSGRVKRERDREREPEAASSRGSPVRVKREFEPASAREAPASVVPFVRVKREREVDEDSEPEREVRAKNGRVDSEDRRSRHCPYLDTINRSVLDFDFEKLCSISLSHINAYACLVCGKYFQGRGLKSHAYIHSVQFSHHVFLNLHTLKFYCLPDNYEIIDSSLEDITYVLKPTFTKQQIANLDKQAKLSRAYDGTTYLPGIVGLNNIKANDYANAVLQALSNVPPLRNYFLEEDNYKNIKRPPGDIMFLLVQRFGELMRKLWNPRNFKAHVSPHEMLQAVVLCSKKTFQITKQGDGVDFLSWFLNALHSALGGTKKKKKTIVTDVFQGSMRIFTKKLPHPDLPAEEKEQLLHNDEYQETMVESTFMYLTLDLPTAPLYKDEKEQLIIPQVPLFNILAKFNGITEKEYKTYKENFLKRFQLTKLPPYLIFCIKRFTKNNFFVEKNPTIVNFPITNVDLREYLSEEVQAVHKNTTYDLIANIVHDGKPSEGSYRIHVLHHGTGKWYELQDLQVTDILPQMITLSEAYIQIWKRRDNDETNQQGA
Outline: as §1

USP4 = molecular target: T4, USP4 (UniProt Q13107)
T4 sequence (whole entry): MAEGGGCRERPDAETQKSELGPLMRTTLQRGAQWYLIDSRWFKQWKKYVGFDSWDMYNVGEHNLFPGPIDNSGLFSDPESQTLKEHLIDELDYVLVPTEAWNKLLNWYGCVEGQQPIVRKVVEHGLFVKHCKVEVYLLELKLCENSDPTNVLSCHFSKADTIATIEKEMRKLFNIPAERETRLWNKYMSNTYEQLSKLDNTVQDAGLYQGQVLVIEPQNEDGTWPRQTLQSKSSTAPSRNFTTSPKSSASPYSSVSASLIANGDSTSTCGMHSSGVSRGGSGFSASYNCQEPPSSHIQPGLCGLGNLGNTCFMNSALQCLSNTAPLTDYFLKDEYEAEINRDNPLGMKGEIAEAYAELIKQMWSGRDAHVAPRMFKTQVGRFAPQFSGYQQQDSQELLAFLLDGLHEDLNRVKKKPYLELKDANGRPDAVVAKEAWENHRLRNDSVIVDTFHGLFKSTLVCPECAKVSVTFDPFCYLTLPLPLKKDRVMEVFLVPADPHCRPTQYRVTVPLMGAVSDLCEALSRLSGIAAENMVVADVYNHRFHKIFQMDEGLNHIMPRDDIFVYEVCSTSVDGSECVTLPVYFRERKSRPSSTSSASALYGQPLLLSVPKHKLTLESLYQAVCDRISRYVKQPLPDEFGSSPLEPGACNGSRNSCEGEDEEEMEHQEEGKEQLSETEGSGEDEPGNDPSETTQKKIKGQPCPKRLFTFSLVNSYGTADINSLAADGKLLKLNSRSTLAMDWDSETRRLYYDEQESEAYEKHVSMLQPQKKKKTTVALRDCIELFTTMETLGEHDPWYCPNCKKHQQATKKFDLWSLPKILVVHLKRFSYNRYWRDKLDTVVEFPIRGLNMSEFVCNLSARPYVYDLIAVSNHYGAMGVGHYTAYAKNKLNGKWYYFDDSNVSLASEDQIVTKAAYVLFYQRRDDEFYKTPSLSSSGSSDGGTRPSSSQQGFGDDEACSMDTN
Outline: as §1

Measured: log2 ratio of Biotin-Ahx-Ub-VS probe labelling

Chain of USP34 (Q70CQ2 whole entry, the tested form may be a part): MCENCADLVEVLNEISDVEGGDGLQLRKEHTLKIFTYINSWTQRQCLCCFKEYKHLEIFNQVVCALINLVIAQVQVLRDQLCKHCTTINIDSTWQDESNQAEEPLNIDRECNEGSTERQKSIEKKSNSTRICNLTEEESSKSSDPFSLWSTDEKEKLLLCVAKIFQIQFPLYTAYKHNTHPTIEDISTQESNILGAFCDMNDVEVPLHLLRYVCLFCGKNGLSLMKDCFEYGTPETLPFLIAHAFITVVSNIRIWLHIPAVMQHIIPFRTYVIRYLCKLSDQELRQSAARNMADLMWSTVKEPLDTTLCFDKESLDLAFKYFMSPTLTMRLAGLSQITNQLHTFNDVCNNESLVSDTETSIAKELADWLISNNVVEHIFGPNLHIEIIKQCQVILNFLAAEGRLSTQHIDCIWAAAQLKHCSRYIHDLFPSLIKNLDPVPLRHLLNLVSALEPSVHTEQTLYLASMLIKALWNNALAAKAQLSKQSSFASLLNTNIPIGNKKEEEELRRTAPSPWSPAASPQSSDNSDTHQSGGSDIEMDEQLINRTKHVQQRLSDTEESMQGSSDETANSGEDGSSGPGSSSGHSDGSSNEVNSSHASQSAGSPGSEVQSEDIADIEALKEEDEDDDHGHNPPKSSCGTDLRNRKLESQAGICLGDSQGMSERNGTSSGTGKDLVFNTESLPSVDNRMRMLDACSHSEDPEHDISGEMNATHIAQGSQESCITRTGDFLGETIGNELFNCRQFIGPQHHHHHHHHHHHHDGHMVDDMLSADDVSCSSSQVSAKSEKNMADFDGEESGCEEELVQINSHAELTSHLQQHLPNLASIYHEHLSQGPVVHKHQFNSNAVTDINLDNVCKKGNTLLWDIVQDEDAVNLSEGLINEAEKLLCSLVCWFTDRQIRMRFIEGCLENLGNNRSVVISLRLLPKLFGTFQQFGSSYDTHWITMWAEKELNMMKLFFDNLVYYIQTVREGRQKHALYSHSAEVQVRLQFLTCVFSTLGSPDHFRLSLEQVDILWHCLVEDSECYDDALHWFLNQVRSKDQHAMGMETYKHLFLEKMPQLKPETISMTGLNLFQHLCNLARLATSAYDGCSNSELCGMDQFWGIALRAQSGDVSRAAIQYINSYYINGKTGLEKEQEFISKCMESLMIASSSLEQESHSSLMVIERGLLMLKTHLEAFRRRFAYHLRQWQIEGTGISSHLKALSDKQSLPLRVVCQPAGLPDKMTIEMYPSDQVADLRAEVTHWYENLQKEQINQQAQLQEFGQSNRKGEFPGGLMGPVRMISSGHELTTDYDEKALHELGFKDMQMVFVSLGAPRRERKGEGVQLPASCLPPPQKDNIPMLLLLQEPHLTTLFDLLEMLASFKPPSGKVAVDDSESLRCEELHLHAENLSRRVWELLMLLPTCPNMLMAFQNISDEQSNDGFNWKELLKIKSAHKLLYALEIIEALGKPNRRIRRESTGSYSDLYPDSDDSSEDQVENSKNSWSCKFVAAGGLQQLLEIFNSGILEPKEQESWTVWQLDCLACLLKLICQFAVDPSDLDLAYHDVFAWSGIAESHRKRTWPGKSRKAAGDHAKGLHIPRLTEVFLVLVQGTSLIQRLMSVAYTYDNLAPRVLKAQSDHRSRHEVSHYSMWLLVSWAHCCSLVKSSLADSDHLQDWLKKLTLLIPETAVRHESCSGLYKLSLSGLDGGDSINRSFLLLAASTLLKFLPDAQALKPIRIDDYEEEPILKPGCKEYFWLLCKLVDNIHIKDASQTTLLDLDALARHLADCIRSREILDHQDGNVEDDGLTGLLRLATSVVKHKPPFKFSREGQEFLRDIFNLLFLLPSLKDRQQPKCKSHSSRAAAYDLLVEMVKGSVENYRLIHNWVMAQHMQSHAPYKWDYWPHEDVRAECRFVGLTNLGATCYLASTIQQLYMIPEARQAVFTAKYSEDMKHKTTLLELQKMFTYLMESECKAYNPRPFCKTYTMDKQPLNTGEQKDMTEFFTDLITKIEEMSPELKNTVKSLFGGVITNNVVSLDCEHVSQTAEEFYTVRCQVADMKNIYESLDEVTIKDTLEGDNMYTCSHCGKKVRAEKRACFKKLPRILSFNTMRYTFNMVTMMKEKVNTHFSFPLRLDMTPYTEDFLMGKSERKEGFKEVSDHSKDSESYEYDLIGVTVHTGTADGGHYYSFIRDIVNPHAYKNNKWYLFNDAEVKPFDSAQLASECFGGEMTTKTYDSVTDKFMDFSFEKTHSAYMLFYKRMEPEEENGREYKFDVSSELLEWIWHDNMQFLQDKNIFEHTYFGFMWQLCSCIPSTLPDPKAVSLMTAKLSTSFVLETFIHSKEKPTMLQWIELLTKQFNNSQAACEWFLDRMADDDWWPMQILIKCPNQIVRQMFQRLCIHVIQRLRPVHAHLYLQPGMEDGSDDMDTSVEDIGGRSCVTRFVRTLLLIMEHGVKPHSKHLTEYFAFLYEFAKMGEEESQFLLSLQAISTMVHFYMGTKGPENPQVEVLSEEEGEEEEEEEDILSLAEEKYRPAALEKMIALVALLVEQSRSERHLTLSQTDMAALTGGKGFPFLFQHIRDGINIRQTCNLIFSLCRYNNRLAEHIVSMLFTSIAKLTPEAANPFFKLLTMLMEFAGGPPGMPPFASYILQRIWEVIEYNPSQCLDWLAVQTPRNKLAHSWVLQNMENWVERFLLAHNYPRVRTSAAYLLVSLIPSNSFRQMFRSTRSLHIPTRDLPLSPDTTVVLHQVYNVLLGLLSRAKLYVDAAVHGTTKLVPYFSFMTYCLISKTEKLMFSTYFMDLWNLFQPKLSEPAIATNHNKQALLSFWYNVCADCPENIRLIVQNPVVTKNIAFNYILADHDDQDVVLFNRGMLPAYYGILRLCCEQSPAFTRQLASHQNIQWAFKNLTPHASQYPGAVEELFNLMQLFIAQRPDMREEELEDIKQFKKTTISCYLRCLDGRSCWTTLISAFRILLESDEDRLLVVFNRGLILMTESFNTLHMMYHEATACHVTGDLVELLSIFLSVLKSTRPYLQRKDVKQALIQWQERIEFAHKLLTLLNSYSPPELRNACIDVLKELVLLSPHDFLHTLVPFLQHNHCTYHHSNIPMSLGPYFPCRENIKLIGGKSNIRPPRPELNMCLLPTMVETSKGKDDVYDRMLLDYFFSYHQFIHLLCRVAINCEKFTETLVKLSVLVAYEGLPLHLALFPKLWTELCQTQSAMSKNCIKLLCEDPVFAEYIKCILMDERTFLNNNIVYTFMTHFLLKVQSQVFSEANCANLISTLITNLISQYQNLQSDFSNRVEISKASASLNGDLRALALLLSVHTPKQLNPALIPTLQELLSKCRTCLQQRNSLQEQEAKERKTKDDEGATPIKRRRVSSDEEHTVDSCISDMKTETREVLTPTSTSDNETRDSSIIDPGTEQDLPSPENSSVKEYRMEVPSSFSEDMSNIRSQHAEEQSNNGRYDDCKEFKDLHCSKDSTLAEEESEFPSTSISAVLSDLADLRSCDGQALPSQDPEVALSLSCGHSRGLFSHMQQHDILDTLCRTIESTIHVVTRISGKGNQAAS

O=C(CCl)NCCC1COCCO1 (stereo not given)
inactive: USP34 -0.0886 | USP36 -0.0548 | USP38 -0.0125 | USP39 0.0236 | USP4 -0.00705
